ALOX15B inhib: qHTS Assay for Inhibitors of 15-hLO-2 (15-human lipoxygenase 2) | Potency, µM (titrated, usually from 57.1 µM), for inactives: top-dose activity change, negative = inhibition, usual class: inhibitors | purified 15hLO-2, xylenol orange hydroperoxide absorbance | Polyunsaturated fatty acid lipoxygenase ALOX15B (Homo sapiens), O15296 | AID 881, 2007 | 110,000 tested, 0.56% active; also: potency is read from the fitted curve at half-maximal effect; nearly all actives have a fitted effect of over 60% in size
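Purified human 15hLO-2 (50 nM final) preincubated with compounds 15 min at room temperature in 25 mM Hepes pH 7.5, 0.01% Triton X-100, then 45 uM arachidonic acid added for 90 min; hydroperoxide detected via ferrous/xylenol orange, 573/405 nm absorbance ratio.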
IMPase Li inh: qHTS Assay for Identifying the Cell-Membrane Permeable IMPase Inhibitors: Potentiation with Lithium. CHO-M1 cells, IP1 TR-FRET (IP-One), carbachol + lithium. AID 1457, 2008. 210,000 tested, 0.35% active. Potency, µM (series often up to 59.4 µM), without a hit: top-dose activity, negative = IMPase inhibition, hits mostly inhibitors;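 also: IP1 builds up when IMPase is blocked and the TR-FRET signal falls; potency is read from the fitted curve at half-maximal effect; plate controls were basal vehicle for no effect and high inhibitor control for full effect; nearly all actives have a fitted effect of over 50% in size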
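CHO-M1, 2000 cells/well, 16–30 h culture; cpd + low Li+, 30 min 37C; lysis with d2-IP1/Eu-anti-IP1 Ab, 10 min RT; TR-FRET 665/620 ratio and 620 channel; AC50 via Hill.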
IMPase inh: qHTS Assay for Identifying the Cell-Membrane Permeable IMPase Inhibitors; Inositol monophosphatase 1 (Rattus norvegicus), P97697; AID 901, 2007; 120,000 tested, under 10 active; inhibition (IP1 accumulation), % at 46.1 µM; CHO-M1 cells, IP1 accumulation, HTRF TR-FRET ratio; active = well fitted curve in the direction sought with a large enough effect in the signal ratio, not every such curve was filed as active; inconclusive = small, poorly fitted or top-dose-only effect, or a change in a side signal; inactive = no such curve, though single readings can be large or run the other way; the % refers to the signal ratio;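 also: cells stimulated with carbachol in lithium chloride buffer; plate controls were DMSO basal wells for no effect and reference inhibitor wells for full effect; higher means more IMPase inhibition seen as more IP1 and lower FRET ratio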
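Measured: the HTRF emission ratio (665/620 nm) plus the 620 nm donor channel, each fitted to the Hill equation to give AC50. Cells were CHO-M1 given compounds up to 46 uM and a 30 min carbachol stimulation at 37C.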
ALOX12 inhib: qHTS Assay for Inhibitors of 12-hLO (12-human lipoxygenase); Polyunsaturated fatty acid lipoxygenase ALOX12 (Homo sapiens), P18054; purified 12-hLO, xylenol orange hydroperoxide absorbance; Potency, µM (titrated, usually from 57.1 µM), without a hit: at the highest dose activity change, negative = inhibition, hits mostly inhibitors; 150,000 tested, 0.12% active; AID 1452, 2008; also: potency is read from the fitted curve at half-maximal effect; nearly all actives have a fitted effect of over 55% in size
Target sequence (P18054 whole entry, looked up): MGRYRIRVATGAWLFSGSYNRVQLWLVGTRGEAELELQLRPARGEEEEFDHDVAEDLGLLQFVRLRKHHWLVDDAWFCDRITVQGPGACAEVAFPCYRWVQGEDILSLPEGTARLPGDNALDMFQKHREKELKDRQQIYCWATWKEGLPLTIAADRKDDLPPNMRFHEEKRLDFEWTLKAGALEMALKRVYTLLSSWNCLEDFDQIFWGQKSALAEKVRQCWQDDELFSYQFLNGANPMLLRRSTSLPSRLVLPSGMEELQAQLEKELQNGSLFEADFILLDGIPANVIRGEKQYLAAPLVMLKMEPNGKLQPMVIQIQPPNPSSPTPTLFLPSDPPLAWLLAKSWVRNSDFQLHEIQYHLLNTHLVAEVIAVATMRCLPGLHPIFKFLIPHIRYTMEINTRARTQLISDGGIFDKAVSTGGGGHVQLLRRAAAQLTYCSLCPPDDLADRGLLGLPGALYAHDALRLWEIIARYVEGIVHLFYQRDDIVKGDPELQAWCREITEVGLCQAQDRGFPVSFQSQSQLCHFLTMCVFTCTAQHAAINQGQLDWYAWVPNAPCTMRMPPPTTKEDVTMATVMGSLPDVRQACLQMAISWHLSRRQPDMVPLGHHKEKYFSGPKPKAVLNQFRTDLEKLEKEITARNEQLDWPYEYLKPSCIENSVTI
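Purified human 12hLO (150 nM final) was preincubated with compounds for 15 min at room temperature in 25 mM Hepes pH 7.0, 0.01% Triton X-100, then reacted with 40 uM arachidonic acid for 30 min. Hydroperoxide was detected with ferrous iron/xylenol orange.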
PNC inhibitor: High Content Assay for Compounds that inhibit the Assembly of the Perinucleolar Compartment. PC3M PTB-GFP, PNC prevalence imaging, 16 h; hits give low values. activity change (PNC), negative = inhibition, % at 10 µM. 140,000 tested, 3.1% active. AID 2417, 2010;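 active = readout at or below -70, meaning at least 70% loss of cells showing the perinucleolar compartment, a nuclear body marking cancer cells; inconclusive = readout between -30 and a set limit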;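 also: plate controls were DMSO wells for no effect and camptothecin positive control wells for full effect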
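PC3M cells stably expressing PTB-GFP, 750–1000 cells/well, treated 16 h at 37 °C with compound (23 nl of library stock), in duplicate. After paraformaldehyde fixation and Hoechst stain, imaged at 20x; PNC prevalence scored by image analysis.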
HPGD inh: qHTS Assay for Inhibitors of HPGD (15-Hydroxyprostaglandin Dehydrogenase) | 15-hydroxyprostaglandin dehydrogenase [NAD(+)] (Homo sapiens), P15428 | purified HPGD, NADH fluorescence kinetic, PGE2 substrate | Potency, µM, for inactives: top-dose activity change, negative = inhibition, most hits filed as inhibitors | 150,000 tested, 4.3% active; active = well fitted inhibition curve with a large enough effect, not every such curve was filed as active; inconclusive = small, poorly fitted or top-dose-only effect, or another doubt; inactive = no such curve, though single readings can be large or run the other way; also: potency is read from the fitted curve at half-maximal effect
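NADH formation kinetics: reaction with 30 uM PGE2 and 1 mM NAD+ (final), 20 nM enzyme, Tris-HCl pH 8 with Tween 20, after 15 min compound preincubation at room temperature. Fluorescence change, last versus first of five reads.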
Active calls of the source: *; [ ] = another dose, or the depositor's remark. A selection: hits, their analogues and other compounds. The true share with any hit is near 5.4%. Unless noted, calls follow the shape of the dose curve; as a rule, active = well fitted curve in the direction sought with a large enough effect; inconclusive = small, poorly fitted or top-dose-only effect, or another doubt; inactive = no such curve, though single readings can be large; an effect the other way counts as inactive or inconclusive. Unless noted, % is scaled to controls: 0 for no effect and ±100 for the full control effect.

What do the screens show for `CN1CCN(c2ncc3nc(-c4ccc(Cl)cc4)c(=O)n(CCC#N)c3n2)CC1`?
ALOX15B inhib: 5%; IMPase Li inh: 8%; ALOX12 inhib: -23%; HPGD inh: inconclusive

How did O=C(NCc1ccco1)c1cc2nc(-c3ccc4c(c3)OCO4)cc(C(F)(F)F)n2n1 do in these assays?
ALOX15B inhib: -23%; IMPase Li inh: -2%[38.3 µM]; IMPase inh: -4; ALOX12 inhib: -28%; PNC inhibitor: inconclusive; HPGD inh: inconclusive

How did N=c1ccn2c(n1)OCC1C2O[C@@H](O)[C@H]1O (stereo not given in full) do in these assays?
IMPase Li inh: 20%; HPGD inh: -13%

How did Cc1cc(-c2n[nH]c(=S)n2/N=C/c2sccc2C)n[nH]1 do in these assays?
IMPase Li inh: -2%; ALOX12 inhib: -7%; PNC inhibitor: -23; HPGD inh: 22µM*

Results for COc1ccc(Oc2c(Cl)cnn(-c3ccc(C)cc3)c2=O)cc1 ?
ALOX15B inhib: 5%; IMPase Li inh: -1%; IMPase inh: 2; ALOX12 inhib: 1%; PNC inhibitor: -9; HPGD inh: -16%

How did COc1ccc(C(=O)CSc2nnc(-c3cc4ccccc4cc3O)n2Cc2ccco2)cc1 do in these assays?
ALOX15B inhib: -13%; IMPase Li inh: 4%[38.3 µM]; IMPase inh: 12; ALOX12 inhib: -8%; PNC inhibitor: -23; HPGD inh: -30%

How did CCCc1cc(C(=O)OC)c(NC(=O)c2cc(C)on2)s1 do in these assays?
IMPase Li inh: 17%; IMPase inh: -10; ALOX12 inhib: 7%; PNC inhibitor: -87*; HPGD inh: -24%

Results for CCOc1ccc(/C(O)=C2\C(=O)C(=O)N(c3cc(C)on3)C2c2ccccc2OC)cc1 (stereo not given) ?
ALOX15B inhib: 5%; IMPase Li inh: 5µM*; IMPase inh: inconclusive; ALOX12 inhib: -5%; PNC inhibitor: inconclusive; HPGD inh: inconclusive

Results for COc1ccccc1OCCSc1nc(N)cc(N)n1 ?
IMPase Li inh: 6%; IMPase inh: -2; ALOX12 inhib: -1%; PNC inhibitor: -100*; HPGD inh: -11%

Results for Cc1nn(C)c(C)c1NS(=O)(=O)c1ccccc1 ?
ALOX15B inhib: 5%; IMPase Li inh: 25%[38.3 µM]; IMPase inh: -2; ALOX12 inhib: 1%; PNC inhibitor: -6; HPGD inh: -2%

What do the screens show for `O=C(Cc1coc2ccc3ccccc3c12)N1CCCC1`?
ALOX15B inhib: -5%; IMPase Li inh: 26%[38.3 µM]; IMPase inh: 4; ALOX12 inhib: 1%; PNC inhibitor: 3; HPGD inh: 13µM*

How did Oc1ccc(Br)cc1-c1cc(-c2ccco2)[nH]n1 do in these assays?
ALOX15B inhib: -15%; IMPase Li inh: 31%[38.3 µM]; IMPase inh: 0; ALOX12 inhib: -29%; PNC inhibitor: 9; HPGD inh: inconclusive

What do the screens show for `COCCNC(=O)CCSCc1ccccc1F`?
ALOX15B inhib: 1%; IMPase Li inh: 20%[38.3 µM]; IMPase inh: 13; ALOX12 inhib: 0%; PNC inhibitor: 23; HPGD inh: 25µM*

Results for CCOC(=O)CSc1nc2c(c(=O)[nH]c(=O)n2C)n1C/C=C(/C)Cl ?
ALOX15B inhib: -13%; IMPase Li inh: 0%[38.3 µM]; IMPase inh: -14; ALOX12 inhib: -2%; PNC inhibitor: 17; HPGD inh: 20µM*

What do the screens show for `CC(=O)NC(C)c1nc2ccccc2n1C(C)C` (stereo not given)?
IMPase Li inh: 4%; IMPase inh: 2; ALOX12 inhib: 4%; PNC inhibitor: -119*; HPGD inh: -15%

How did O=C(c1cc(C(F)(F)F)cc(C(F)(F)F)c1)N1CCC2(CC1)CN(c1ccccc1)C2 do in these assays?
ALOX15B inhib: 14%; IMPase Li inh: -5%; ALOX12 inhib: -15%; HPGD inh: -16%

What do the screens show for `Cc1ccccc1-c1nc2sc3c(c2c(=O)o1)CCC3`?
IMPase Li inh: 7%; IMPase inh: -15; ALOX12 inhib: 0%; PNC inhibitor: 12; HPGD inh: 16µM*

How did O=C(O)c1ccc(Sc2nnc(-c3cccc(Br)c3)o2)c([N+](=O)[O-])c1 do in these assays?
ALOX15B inhib: -17%; IMPase Li inh: 21%[38.3 µM]; IMPase inh: -9; ALOX12 inhib: -1%; PNC inhibitor: 18; HPGD inh: 14µM*

What do the screens show for `CCOC(=O)CSc1nc2c(c(=O)[nH]c(=O)n2C)n1CCc1ccccc1`?
ALOX15B inhib: -17%; IMPase Li inh: 10%[38.3 µM]; IMPase inh: -1; ALOX12 inhib: 3%; PNC inhibitor: inconclusive; HPGD inh: -12%

What do the screens show for `Brc1ccc(-c2csc(N/N=C/c3ccco3)n2)cc1`?
IMPase Li inh: 5%

What do the screens show for `O=C(OCc1nc2ccccc2s1)c1ccc(Br)s1`?
ALOX15B inhib: -8%; IMPase Li inh: -3%[38.3 µM]; IMPase inh: -4; ALOX12 inhib: 2%; PNC inhibitor: inconclusive; HPGD inh: 16µM*

How did CC1=C(C(=O)OC2CCCC2)C(c2ccc(F)cc2F)CC(=O)N1 (stereo not given) do in these assays?
IMPase inh: 5

Results for Nc1cc(N)nc(SCCOc2ccccc2F)n1 ?
IMPase Li inh: -10%; IMPase inh: -7; ALOX12 inhib: -2%; PNC inhibitor: inconclusive; HPGD inh: -21%

Results for COc1ccc(/C=C(\C#N)C(N)=O)cc1OC ?
ALOX15B inhib: -3%[11.4 µM]; IMPase Li inh: 2%; ALOX12 inhib: -1%[11.4 µM]; HPGD inh: -4%

What do the screens show for `COc1ncc2nc(-c3ccc(Cl)cc3)c(=O)n(CCC#N)c2n1`?
ALOX15B inhib: -1%; IMPase Li inh: -8%

What do the screens show for `C/C(=N\NC(=S)NCCc1ccccc1)c1ccc(C)cc1`?
IMPase Li inh: 27%; IMPase inh: 2; ALOX12 inhib: 14µM*; PNC inhibitor: 246; HPGD inh: -19%

What do the screens show for `Clc1ccc(CSc2nnc(-c3cccnc3)n2Cc2ccco2)c(Cl)c1`?
ALOX15B inhib: -21%; IMPase Li inh: 1%[38.3 µM]; IMPase inh: 1[9.22 µM]; ALOX12 inhib: inconclusive; PNC inhibitor: 11; HPGD inh: 14µM*

What do the screens show for `COc1ccc(CCC(=O)Nc2ccc(C)c([N+](=O)[O-])c2)cc1`?
IMPase Li inh: 2%; ALOX12 inhib: 0%; PNC inhibitor: inconclusive; HPGD inh: 13µM*

Results for COC(=O)c1cc(NC(=O)CN(c2ccc(OC)cc2)S(=O)(=O)c2ccc(F)cc2)ccc1Cl ?
IMPase Li inh: 15%; IMPase inh: -1; ALOX12 inhib: 2%; PNC inhibitor: -119*; HPGD inh: -6%

Compound activity (PubChem BioAssay)
